The results in this text go back to ChEMBL document CHEMBL2218924, “A broad activity screen in support of a chemogenomic map for kinase signalling research and drug discovery” (Biochem J, 2013).

Broadly, the residual activity is the signal under treatment as a percentage of the control signal.

Assay [1] deals with Serine/threonine-protein kinase WNK2 (Homo sapiens) (UniProt Q9Y3S1). To be noted: at 10 µM.
The target of assay [2] is Serine/threonine-protein kinase WNK3 (Homo sapiens) (UniProt Q9BYP7). Particulars: at 1 µM; call rule not given here.
For assay [3] the target is unchanged. To be noted: at 10 µM.
The target in assay [4] is Tyrosine-protein kinase Yes (Homo sapiens) (UniProt P07947). To be noted: at 1 µM.
The target is the same in assay [5]. Particulars: at 10 µM.
Assay [6] concerns the target T1, Tyrosine-protein kinase ZAP-70 (Homo sapiens) (UniProt P43403).
T1 sequence (whole entry): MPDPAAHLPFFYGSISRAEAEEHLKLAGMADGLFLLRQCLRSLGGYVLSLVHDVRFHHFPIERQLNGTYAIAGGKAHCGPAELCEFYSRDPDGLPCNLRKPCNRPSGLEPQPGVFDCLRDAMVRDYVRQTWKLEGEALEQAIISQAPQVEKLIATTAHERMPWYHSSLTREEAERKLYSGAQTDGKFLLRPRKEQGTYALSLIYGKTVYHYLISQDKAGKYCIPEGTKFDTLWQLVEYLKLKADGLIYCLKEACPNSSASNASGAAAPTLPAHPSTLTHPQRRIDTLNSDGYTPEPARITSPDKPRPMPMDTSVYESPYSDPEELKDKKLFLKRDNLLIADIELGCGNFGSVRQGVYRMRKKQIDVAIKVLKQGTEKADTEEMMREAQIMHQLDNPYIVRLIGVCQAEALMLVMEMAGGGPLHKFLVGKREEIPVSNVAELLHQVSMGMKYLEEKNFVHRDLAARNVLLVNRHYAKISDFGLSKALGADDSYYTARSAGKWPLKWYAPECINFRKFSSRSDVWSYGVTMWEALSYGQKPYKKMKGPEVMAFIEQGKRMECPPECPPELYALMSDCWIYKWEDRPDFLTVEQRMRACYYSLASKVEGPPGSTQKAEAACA
To be noted: at 1 µM.

Assay [7] concerns the target Death-associated protein kinase 3 (Homo sapiens) (UniProt O43293). Particulars: at 1 µM.
For assay [8] the target is unchanged. To be noted: at 10 µM.
The target of assay [9] is RAF proto-oncogene serine/threonine-protein kinase (Homo sapiens) (UniProt P04049). Particulars: at 1 µM.
For assay [10] the target is unchanged. To be noted: at 10 µM.

Chain of Serine/threonine-protein kinase WNK2 (Homo sapiens) (Q9Y3S1 whole entry): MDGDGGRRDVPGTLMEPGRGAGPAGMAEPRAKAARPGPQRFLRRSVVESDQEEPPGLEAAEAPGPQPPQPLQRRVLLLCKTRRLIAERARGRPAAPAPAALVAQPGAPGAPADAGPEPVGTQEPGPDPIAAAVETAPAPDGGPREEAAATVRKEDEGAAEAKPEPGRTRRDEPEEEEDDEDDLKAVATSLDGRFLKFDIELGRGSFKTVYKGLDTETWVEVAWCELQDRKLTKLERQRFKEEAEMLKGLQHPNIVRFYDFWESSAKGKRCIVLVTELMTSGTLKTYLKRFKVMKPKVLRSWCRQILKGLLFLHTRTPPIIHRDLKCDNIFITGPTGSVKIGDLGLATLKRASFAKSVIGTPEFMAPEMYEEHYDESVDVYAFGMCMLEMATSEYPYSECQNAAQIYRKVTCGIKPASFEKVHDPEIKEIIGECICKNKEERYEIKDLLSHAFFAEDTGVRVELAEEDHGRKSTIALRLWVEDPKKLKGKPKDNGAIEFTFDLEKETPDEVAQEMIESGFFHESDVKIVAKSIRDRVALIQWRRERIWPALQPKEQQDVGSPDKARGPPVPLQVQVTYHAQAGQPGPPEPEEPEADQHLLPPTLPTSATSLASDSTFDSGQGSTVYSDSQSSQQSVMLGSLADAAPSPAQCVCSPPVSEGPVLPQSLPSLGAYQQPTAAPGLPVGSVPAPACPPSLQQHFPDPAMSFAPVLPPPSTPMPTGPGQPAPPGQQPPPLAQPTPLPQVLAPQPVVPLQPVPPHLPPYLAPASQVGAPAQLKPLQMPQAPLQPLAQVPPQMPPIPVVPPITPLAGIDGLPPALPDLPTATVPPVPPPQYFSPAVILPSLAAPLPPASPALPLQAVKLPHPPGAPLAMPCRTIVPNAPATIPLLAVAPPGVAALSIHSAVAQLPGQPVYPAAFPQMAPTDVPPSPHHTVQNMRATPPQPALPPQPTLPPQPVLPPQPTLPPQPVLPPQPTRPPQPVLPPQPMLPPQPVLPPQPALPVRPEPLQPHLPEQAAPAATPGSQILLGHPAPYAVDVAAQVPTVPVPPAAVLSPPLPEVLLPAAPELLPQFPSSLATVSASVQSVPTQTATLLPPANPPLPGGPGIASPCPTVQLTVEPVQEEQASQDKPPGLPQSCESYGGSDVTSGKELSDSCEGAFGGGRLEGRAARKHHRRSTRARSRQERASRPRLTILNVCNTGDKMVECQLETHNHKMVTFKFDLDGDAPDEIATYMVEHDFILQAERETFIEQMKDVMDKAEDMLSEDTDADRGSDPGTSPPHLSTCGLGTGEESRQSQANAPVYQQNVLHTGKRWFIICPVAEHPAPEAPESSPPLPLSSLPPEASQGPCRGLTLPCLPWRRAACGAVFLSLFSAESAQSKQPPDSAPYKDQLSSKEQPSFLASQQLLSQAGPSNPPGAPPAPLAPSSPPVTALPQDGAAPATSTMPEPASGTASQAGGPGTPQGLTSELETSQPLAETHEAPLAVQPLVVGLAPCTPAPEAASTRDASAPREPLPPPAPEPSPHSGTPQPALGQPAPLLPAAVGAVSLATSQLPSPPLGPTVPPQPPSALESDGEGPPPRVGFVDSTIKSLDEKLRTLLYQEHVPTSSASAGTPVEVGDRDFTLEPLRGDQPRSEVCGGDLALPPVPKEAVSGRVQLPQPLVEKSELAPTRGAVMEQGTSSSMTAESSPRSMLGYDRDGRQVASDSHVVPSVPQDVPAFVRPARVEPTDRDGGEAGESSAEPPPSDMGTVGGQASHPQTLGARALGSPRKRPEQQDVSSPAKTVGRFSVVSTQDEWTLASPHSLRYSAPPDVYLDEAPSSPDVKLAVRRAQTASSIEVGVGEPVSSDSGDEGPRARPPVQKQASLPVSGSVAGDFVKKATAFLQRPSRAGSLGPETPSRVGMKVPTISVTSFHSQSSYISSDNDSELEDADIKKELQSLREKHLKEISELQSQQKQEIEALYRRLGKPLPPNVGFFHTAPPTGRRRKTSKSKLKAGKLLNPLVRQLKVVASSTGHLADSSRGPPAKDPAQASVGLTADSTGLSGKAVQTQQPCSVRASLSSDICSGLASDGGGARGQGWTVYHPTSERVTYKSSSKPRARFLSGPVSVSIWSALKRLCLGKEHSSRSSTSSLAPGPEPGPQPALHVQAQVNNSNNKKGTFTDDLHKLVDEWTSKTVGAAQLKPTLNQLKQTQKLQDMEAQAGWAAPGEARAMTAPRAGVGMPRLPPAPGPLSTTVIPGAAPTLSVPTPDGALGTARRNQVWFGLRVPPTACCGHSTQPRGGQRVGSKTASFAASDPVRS
Chain of RAF proto-oncogene serine/threonine-protein kinase (Homo sapiens) (P04049 whole entry): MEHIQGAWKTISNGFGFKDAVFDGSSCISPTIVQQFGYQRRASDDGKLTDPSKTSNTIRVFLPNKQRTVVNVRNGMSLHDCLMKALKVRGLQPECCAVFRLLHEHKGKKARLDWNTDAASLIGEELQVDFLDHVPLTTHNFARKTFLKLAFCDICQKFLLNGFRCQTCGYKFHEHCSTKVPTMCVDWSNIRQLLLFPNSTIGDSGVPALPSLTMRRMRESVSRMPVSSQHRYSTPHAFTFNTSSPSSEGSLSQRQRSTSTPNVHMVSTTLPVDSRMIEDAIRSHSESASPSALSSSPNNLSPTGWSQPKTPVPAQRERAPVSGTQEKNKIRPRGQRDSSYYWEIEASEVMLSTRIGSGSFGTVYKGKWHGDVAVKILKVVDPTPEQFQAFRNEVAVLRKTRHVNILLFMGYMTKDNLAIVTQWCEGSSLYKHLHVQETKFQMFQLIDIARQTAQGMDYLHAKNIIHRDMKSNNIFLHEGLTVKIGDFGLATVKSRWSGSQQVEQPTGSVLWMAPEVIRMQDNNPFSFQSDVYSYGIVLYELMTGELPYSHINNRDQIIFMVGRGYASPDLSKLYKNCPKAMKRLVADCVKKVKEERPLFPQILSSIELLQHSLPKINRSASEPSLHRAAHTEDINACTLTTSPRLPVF
Chain of Tyrosine-protein kinase Yes (Homo sapiens) (P07947 2-543 limits assumed): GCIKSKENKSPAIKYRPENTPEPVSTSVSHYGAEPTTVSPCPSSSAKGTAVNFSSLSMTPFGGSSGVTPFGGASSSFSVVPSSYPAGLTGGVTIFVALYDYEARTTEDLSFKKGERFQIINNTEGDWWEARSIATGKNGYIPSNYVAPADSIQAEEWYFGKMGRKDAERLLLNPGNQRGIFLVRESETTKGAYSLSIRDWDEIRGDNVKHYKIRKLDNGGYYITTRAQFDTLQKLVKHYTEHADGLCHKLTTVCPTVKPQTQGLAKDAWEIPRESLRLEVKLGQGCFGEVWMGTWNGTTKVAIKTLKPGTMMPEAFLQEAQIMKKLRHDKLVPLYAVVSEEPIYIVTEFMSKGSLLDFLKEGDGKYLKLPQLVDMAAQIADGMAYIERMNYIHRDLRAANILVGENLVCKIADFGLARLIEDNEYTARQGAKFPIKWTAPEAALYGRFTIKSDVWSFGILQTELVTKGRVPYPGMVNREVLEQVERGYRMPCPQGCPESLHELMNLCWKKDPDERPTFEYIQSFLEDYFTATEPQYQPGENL
Chain of Death-associated protein kinase 3 (Homo sapiens) (O43293 whole entry, looked up): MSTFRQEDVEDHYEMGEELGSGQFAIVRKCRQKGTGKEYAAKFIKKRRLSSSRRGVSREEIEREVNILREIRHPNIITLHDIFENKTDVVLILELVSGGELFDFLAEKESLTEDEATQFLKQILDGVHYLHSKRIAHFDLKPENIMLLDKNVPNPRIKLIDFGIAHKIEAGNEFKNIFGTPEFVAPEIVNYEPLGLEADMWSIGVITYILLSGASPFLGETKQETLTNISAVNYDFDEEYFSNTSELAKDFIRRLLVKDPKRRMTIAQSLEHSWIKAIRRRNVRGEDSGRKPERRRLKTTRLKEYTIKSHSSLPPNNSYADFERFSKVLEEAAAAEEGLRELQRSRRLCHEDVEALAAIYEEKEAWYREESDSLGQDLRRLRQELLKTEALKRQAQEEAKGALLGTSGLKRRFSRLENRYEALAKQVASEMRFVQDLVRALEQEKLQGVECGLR

Take `CC(=O)O/N=C1\C(=C2\C(=O)Nc3cc(Br)ccc32)Nc2ccccc21`: the residual activity is 92% in [1]; 101% (inactive) in assay [2]; 94% in [3]; 42% in assay [4]; 4% in [5]; 106% in assay [6]. For the same compound, the residual activity in assay [7] was found to be 99%; in [8] it was 71%; in assay [9], 80%; in assay [10], 75%.
As to `O=C1Nc2cc(Br)ccc2/C1=C1/Nc2ccccc2/C1=N\O`, the residual activity was 91% in assay [1]; 93% (inactive) in assay [2]; 93% in assay [3]; 1% in assay [4]; 4% in [5]; 97% in [6]. In addition, the residual activity in assay [7] is 38%; in assay [8], 18%; in [9] it was 77%; in assay [10], 68%.
Consider `COc1ccc(OC)c2c(=S)c3ccccc3[nH]c12`, for which the residual activity in assay [1] was 87%; in assay [2], 89% (inactive); in assay [3] it was 89%; in assay [4], 100%; in assay [5], 100%; in assay [6], 90%. Moreover, the residual activity in assay [7] was found to be 93%; in assay [8], 90%; in assay [9], 87%; in assay [10], 83%.
Consider `Nc1n[nH]c2nnc(-c3c(-c4ccccc4)nn4ccccc34)cc12`, for which the residual activity in assay [1] was 90%; in assay [2], 83% (inactive); in [3], 86%; in assay [4] it was 93%; in assay [5] it was 33%; in [6] it was 100%. Moreover, the residual activity in [7] is 105%; in assay [8], 88%; in assay [9] it was 80%; in assay [10], 62%.
Consider `Nc1ccc2ncnc(NCCc3ccc(Oc4ccccc4)cc3)c2c1`, for which the residual activity in assay [1] is 82%; in assay [2], 102% (inactive); in [3], 87%; in assay [4], 63%; in [5], 33%; in [6], 109%. Moreover, the residual activity in assay [7] was found to be 111%; in assay [8], 111%; in assay [9] it was 82%; in assay [10] it was 77%.
For the compound `O=C1NC(=O)/C(=C\c2ccc3nccnc3c2)S1`, the residual activity was 65% in assay [1]; 83% (inactive) in assay [2]; 79% in [3]; 119% in [4]; 102% in [5]; 109% in assay [6]. For the same compound, the residual activity worked out at 71% in assay [7], 21% in [8], 73% in [9] and 44% in assay [10].
For `CN(C)c1ccc(/C=C2\C(=O)Nc3ccccc32)cc1`, the residual activity in assay [1] is 76%; in [2], 117% (inactive); in assay [3], 90%; in assay [4], 98%; in [5], 64%; in assay [6], 121%. Also, the residual activity in assay [7] was 108%; in assay [8] it was 97%; in assay [9], 94%; in assay [10], 85%.
With `CC[n+]1c(/C=C/N(C)c2ccccc2)n(-c2ccccc2)c2ccc(-c3nc4ccccc4s3)cc21`, the residual activity in assay [1] was 35%; in assay [2] it was 100% (inactive); in [3] it was 44%; in [4] it was 105%; in [5], 100%; in [6], 117%. In addition, the residual activity in assay [7] stood at 100%; in assay [8], 73%; in [9] it was 105%; in assay [10] it was 98%.
Turning to `CC(C)n1cnc2/c(=N/c3cccc(Cl)c3)nc(NCCO)[nH]c21`, the residual activity in assay [1] is 52%; in assay [2], 88% (inactive); in assay [3] it was 57%; in assay [4], 27%; in assay [5], 2%; in assay [6], 98%. Also, the residual activity in assay [7] is 103%; in [8] it was 93%; in assay [9], 70%; in assay [10], 31%.
In the case of `O=C(Nc1cccc(Nc2nccc(Nc3cccc(C(F)(F)F)c3)n2)c1)C1CC1`, the residual activity in [1] is 50%; in assay [2] it was 90% (inactive); in assay [3], 65%; in [4], 56%; in assay [5], 51%; in [6] it was 113%. Moreover, the residual activity in [7] came out at 84%; in assay [8], 49%; in assay [9], 89%; in assay [10], 85%.
`C[C@@H](N)[C@H]1CC[C@H](C(=O)Nc2ccncc2)CC1`: the residual activity is 90% in [1]; 106% (inactive) in assay [2]; 102% in assay [3]; 108% in assay [4]; 94% in assay [5]; 92% in assay [6]. Besides, the residual activity in assay [7] stood at 101%; in assay [8], 99%; in assay [9], 100%; in assay [10], 108%.
As to `O=C1Nc2ccccc2/C1=C1/Nc2ccccc2/C1=N\OCCC(O)CO` (stereo not drawn), the residual activity in [1] is 40%; in assay [2], 76% (inactive); in assay [3], 50%; in assay [4], 8%; in assay [5], 2%; in assay [6] it was 97%. The residual activity was 63% in [7], 54% in [8], 54% in [9] and 60% in assay [10].
Consider `COc1ccc(CNc2nc(N(CCO)CCO)nc3c2ncn3C(C)C)cc1`, for which the residual activity in [1] is 86%; in [2], 97% (inactive); in assay [3] it was 93%; in [4] it was 100%; in assay [5] it was 89%; in [6], 102%. Besides, the residual activity is 99% in assay [7], 92% in [8], 85% in [9] and 69% in assay [10].
For the compound `O=C1NC(=O)c2cc(Nc3ccc(F)cc3)c(Nc3ccc(F)cc3)cc21`, the residual activity in assay [1] was 34%; in assay [2], 87% (inactive); in [3] it was 46%; in assay [4], 61%; in [5], 10%; in [6], 113%. Further, the residual activity in assay [7] came out at 104%; in [8], 99%.
Turning to `Oc1n[nH]c2nnc(-c3c(-c4ccccc4)nn4ccccc34)cc12`, the residual activity in assay [1] was 86%; in assay [2], 92% (inactive); in [3] it was 83%; in assay [4], 104%; in [5] it was 91%; in [6] it was 105%. Besides, the residual activity in assay [7] came out at 66%; in [8], 48%; in assay [9] it was 73%; in [10] it was 77%.
For `CCOc1cc2ncnc(Nc3cccc(Br)c3)c2cc1OCC`, the residual activity in assay [1] is 79%; in assay [2], 99% (inactive); in assay [3], 86%; in [4] it was 17%; in assay [5] it was 2%; in assay [6], 122%. Further, the residual activity is 91% in assay [7], 96% in assay [8], 84% in assay [9] and 71% in assay [10].
